Inconclusive results are not listed. Calls of active or inactive are those of the source. Calls come from the whole dose curve; as a rule, active = well fitted curve in the direction sought with a large enough effect; inconclusive = small, poorly fitted or top-dose-only effect, or another doubt; inactive = no such curve, though single readings can be large; an effect the other way counts as inactive or inconclusive.
What was measured:
[1] = Quantitative High-Throughput drug screen in 47 multiple myeloma cell lines against the NCATS MIPE library collection: FR4_PLB cell viability assay (AID 1918924; note: nearly all actives have a fitted effect of over 35% in size)
Method in brief: (§1)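 Myeloma cell lines, 500 cells per well, exposed to MIPE 4.0 library compounds for 48 h at 37C, 5% CO2. Viability from ATP by CellTiter-Glo luminescence; normalised to DMSO (100%) and media-only (0%) wells.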

[2] = Quantitative High-Throughput drug screen in 47 multiple myeloma cell lines against the NCATS MIPE library collection: EJM_DSMZ cell viability assay (AID 1918926; note: nearly all actives have a fitted effect of over 30% in size)
Method in brief: as §1

[3] = Quantitative High-Throughput drug screen in 47 multiple myeloma cell lines against the NCATS MIPE library collection: ARD_JJKsccE7 cell viability assay (AID 1918929)
Method in brief: as §1

[4] = Quantitative High-Throughput drug screen in 47 multiple myeloma cell lines against the NCATS MIPE library collection: Karpas620_DSMZ cell viability assay (AID 1918959); note: nearly all actives have a fitted effect of over 30% in size
Method in brief: as §1

[5] = Quantitative High-Throughput drug screen in 47 multiple myeloma cell lines against the NCATS MIPE library collection: KMM1_JCRB cell viability assay (AID 1918960); note: nearly all actives have a fitted effect of over 30% in size
Method in brief: (§2)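 Myeloma cells, 500 per well, were exposed to MIPE 4.0 drugs by pin transfer for 48 h at 37 °C, 5% CO2. Viability was read as ATP luminescence with CellTiter-Glo, normalised to DMSO-only (100%) and medium-only (0%) wells.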

[6] = Quantitative High-Throughput drug screen in 47 multiple myeloma cell lines against the NCATS MIPE library collection: JIM3_ECACC cell viability assay (AID 1918963; note: nearly all actives have a fitted effect of over 35% in size)
Method in brief: as §1

[7] = Quantitative High-Throughput drug screen in 47 multiple myeloma cell lines against the NCATS MIPE library collection: H1112_PLB cell viability assay (AID 1918967; note: nearly all actives have a fitted effect of over 30% in size)
Method in brief: as §1

[8] = Quantitative High-Throughput drug screen in 47 multiple myeloma cell lines against the NCATS MIPE library collection: KMS27_JCRB cell viability assay (AID 1918970); note: nearly all actives have a fitted effect of over 30% in size
Method in brief: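 Each line is seeded at 500 cells per well and treated with library compounds for 48 hours under 37 °C, 5% CO2. CellTiter-Glo is then added for 5 min at room temperature before median relative luminescence is recorded.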

[9] = Quantitative High-Throughput drug screen in 47 multiple myeloma cell lines against the NCATS MIPE library collection: KMS12BM_JCRB cell viability assay (AID 1918971); note: nearly all actives have a fitted effect of over 35% in size
Method in brief: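 Relative luminescence from CellTiter-Glo served as the viability signal, referenced to DMSO-treated (100%) and cell-free medium (0%) controls. Treatment lasted 48 hours at 37C with 500 cells per well.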

[10] = Quantitative High-Throughput drug screen in 47 multiple myeloma cell lines against the NCATS MIPE library collection: KMS12PE_JCRB cell viability assay (AID 1918972); note: nearly all actives have a fitted effect of over 30% in size
Method in brief: as §1

[11] = Quantitative High-Throughput drug screen in 47 multiple myeloma cell lines against the NCATS MIPE library collection: Delta47_JCRB cell viability assay (AID 1918925; note: nearly all actives have a fitted effect of over 45% in size)
Method in brief: as §1

[12] = Quantitative High-Throughput drug screen in 47 multiple myeloma cell lines against the NCATS MIPE library collection: AMO1_DSMZ cell viability assay (AID 1918927; note: nearly all actives have a fitted effect of over 30% in size)
Method in brief: as §1

[13] = Quantitative High-Throughput drug screen in 47 multiple myeloma cell lines against the NCATS MIPE library collection: ARP1_JJKsccF8 cell viability assay (AID 1918928; note: nearly all actives have a fitted effect of over 40% in size)
Method in brief: as §2

[14] = Quantitative High-Throughput drug screen in 47 multiple myeloma cell lines against the NCATS MIPE library collection: INA6_PLB cell viability assay (AID 1918965; note: nearly all actives have a fitted effect of over 55% in size)
Method in brief: as §1

[15] = Quantitative High-Throughput drug screen in 47 multiple myeloma cell lines against the NCATS MIPE library collection: JJN3_DSMZ cell viability assay (AID 1918966; note: nearly all actives have a fitted effect of over 50% in size)
Method in brief: as §1

[16] = Quantitative High-Throughput drug screen in 47 multiple myeloma cell lines against the NCATS MIPE library collection: Karpas25_ECACC cell viability assay (AID 1918968; note: nearly all actives have a fitted effect of over 35% in size)
Method in brief: as §1

[17] = Quantitative High-Throughput drug screen in 47 multiple myeloma cell lines against the NCATS MIPE library collection: Karpas417_ECACC cell viability assay (AID 1918961); settings: Karpas417 myeloma viability, CellTiter-Glo ATP luminescence, 48 h; viability (% of DMSO): at 45.8 µM (top of the series)
Method in brief: as §1

[18] = Quantitative High-Throughput drug screen in 47 multiple myeloma cell lines against the NCATS MIPE library collection: JIM1_ECACC cell viability assay (AID 1918964)
Method in brief: as §1

[19] = Quantitative High-Throughput drug screen in 47 multiple myeloma cell lines against the NCATS MIPE library collection: KHM11_PLB cell viability assay (AID 1918962); note: nearly all actives have a fitted effect of over 35% in size
Method in brief: as §1

[20] = Quantitative High-Throughput drug screen in 47 multiple myeloma cell lines against the NCATS MIPE library collection: KMS20_JCRB cell viability assay (AID 1918973); note: nearly all actives have a fitted effect of over 45% in size
Method in brief: as §1
Potency is the fitted concentration of half-maximal effect.

Structure (SMILES) | Potency [1] | Potency [2] | Potency [3] | Potency [4] | Potency [5] | Potency [6] | Potency [7] | Potency [8] | Potency [9] | Potency [10] | Potency [11] | Potency [12] | Potency [13] | Potency [14] | Potency [15] | Potency [16] | Potency [17] | Potency [18] | Potency [19] | Potency [20]
CC(C)(O)CCc1ccc(OCc2cc(-c3cccc(OC(F)F)c3)c3ncccc3c2)cc1 | inactive | inactive | inactive | inactive | inactive | inactive | 20.9 µM (active) | inactive | inactive | inactive |  |  |  |  |  |  |  |  |  | 
Cn1cc(-c2ccncc2)c(-c2ccc(OCc3ccc4ccccc4n3)cc2)n1 |  | 14.8 µM (active) | 6.62 µM (active) | 4.69 µM (active) | 8.33 µM (active) |  |  |  | 18.7 µM (active) | 5.9 µM (active) | 2.64 µM (active) | 3.32 µM (active) | 4.69 µM (active) | 3.32 µM (active) | 3.72 µM (active) | 1.48 µM (active) |  |  |  | 
Cn1c2cc(S(C)=O)sc2c2cnn(Cc3cccc(N)c3)c(=O)c21 (configuration not stated) | inactive | inactive | inactive | inactive | inactive |  | inactive |  | inactive | inactive |  |  | inactive |  | inactive | inactive | inactive | inactive |  | 
Clc1cccc(-n2nnnc2NCc2ccccc2Oc2ccccn2)c1Cl | inactive | inactive |  |  |  | inactive | inactive |  |  |  |  |  |  | inactive |  |  |  |  | inactive | 
O=C(O)CO.[NH2-].[NH2-].[Pt+2] | inactive | inactive |  | inactive | inactive | inactive | inactive |  | inactive | inactive |  |  | inactive |  | inactive | inactive |  |  |  | 
CN(C)CCCN=c1c2ccccc2n(C)c2[nH]c(=O)n(C)c(=O)c12 |  | 20.9 µM (active) | 5.26 µM (active) |  | 4.69 µM (active) |  | 16.6 µM (active) |  | 4.18 µM (active) | 5.9 µM (active) | 16.6 µM (active) | 2.96 µM (active) | 18.7 µM (active) | 3.72 µM (active) | 16.6 µM (active) |  |  |  | 5.26 µM (active) | 
O=c1c2ccccc2nc2n1CCc1c-2[nH]c2ccccc12 | inactive |  | inactive | 18.7 µM (active) |  |  |  |  | inactive | inactive |  | inactive |  |  |  | inactive | inactive |  |  | 
C=CC(=O)Nc1cccc(Oc2nc(Nc3ccc(N4CCN(C)CC4)cc3)ncc2Cl)c1 |  | 23.5 µM (active) | 16.6 µM (active) | 5.26 µM (active) | 9.35 µM (active) |  | 5.9 µM (active) | 4.69 µM (active) |  | 1.87 µM (active) | 1.87 µM (active) | 5.26 µM (active) | 13.2 µM (active) | 2.96 µM (active) | 18.7 µM (active) |  |  |  | 16.6 µM (active) | 1.87 µM (active)
COc1cccc(-c2ccc(NC(=O)C3=C(C(=O)O)CCC3)c(F)c2)c1 |  | inactive |  | inactive |  | 23.5 µM (active) | inactive |  | 20.9 µM (active) | 2.96 µM (active) | inactive | 6.62 µM (active) | 16.6 µM (active) | 4.69 µM (active) |  | inactive |  |  | inactive | 
O=C(O)[C@H](Cc1c[nH]c2ccccc12)N1C(=O)c2ccccc2C1=O | inactive | inactive |  | inactive | inactive | inactive |  |  |  | inactive |  | inactive | inactive |  |  | inactive |  | inactive |  | inactive
COc1ccc2c(c1)CC[C@@H](CN(C)CC(=O)O)[C@H]2c1ccccc1 | 1.05 µM (active) |  | 1.32 µM (active) |  | 1.32 µM (active) | 1.66 µM (active) |  |  | 2.09 µM (active) | 1.05 µM (active) |  | 0.59 µM (active) | 3.32 µM (active) | 2.96 µM (active) | 10.5 µM (active) |  |  |  | 0.662 µM (active) | 
CN1CCN(c2ccc3nc(-c4c(N)c5c(F)cccc5[nH]c4=O)[nH]c3c2)CC1 |  | 18.7 µM (active) | 14.8 µM (active) | 8.33 µM (active) | 16.6 µM (active) | 13.2 µM (active) | 7.43 µM (active) | 7.43 µM (active) | 16.6 µM (active) | 5.9 µM (active) | 2.35 µM (active) | 11.8 µM (active) | 20.9 µM (active) |  | 20.9 µM (active) | 2.64 µM (active) | 8.33 µM (active) |  | 2.09 µM (active) | 1.32 µM (active)
COC(=O)c1ccc2c(C(=Nc3ccc(N(C)C(=O)CN4CCN(C)CC4)cc3)c3ccccc3)c(O)[nH]c2c1 |  | 3.72 µM (active) |  |  | 1.66 µM (active) | 6.62 µM (active) |  |  | 16.6 µM (active) | 0.526 µM (active) | 6.62 µM (active) | 4.69 µM (active) | 23.5 µM (active) | 8.33 µM (active) | 2.35 µM (active) | 11.8 µM (active) | 0.187 µM (active) | 0.0469 µM (active) | 26.4 µM (active) | 2.64 µM (active)

From PubChem BioAssay (NCATS)
